Screening results from PubChem.
Mtb hypoxia rep = Mtb hypoxia fluorescent reporter inhibition. M. tuberculosis hypoxia-regulated fluorescent reporter, fluorescence. fluorescence inhibition, % (concentration not given with the values). 300,000 compounds, 0.1% hits. AID 1159583; in the data active means fluorescence inhibition mostly above about 23%, no sharp cut-off; inactive means mostly below about 17%
DUSP3 inh = DUSP3 (human) phosphatase inhibition; 290,000 compounds, 0.52% hits; AID 1654; P51452; recombinant VHR phosphatase, pNPP absorbance; inhibition, % at 13.3 µM; in the data active means inhibition above about 50%
Target sequence (P51452 whole entry, looked up): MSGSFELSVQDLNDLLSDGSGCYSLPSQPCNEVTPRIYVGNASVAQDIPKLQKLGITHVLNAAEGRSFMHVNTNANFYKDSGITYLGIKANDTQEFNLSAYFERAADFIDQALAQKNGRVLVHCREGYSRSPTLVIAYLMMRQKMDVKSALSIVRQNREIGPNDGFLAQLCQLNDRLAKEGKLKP
BioA inh = inhibitors of Mycobacterium tuberculosis BioA enzyme; 360,000 compounds, 0.096% hits; inhibition, % at 9.99 µM; purified M. tuberculosis BioA enzyme, plate reader; AID 602481; in the data active means inhibition above about 40%; inconclusive means no clear call, values can overlap the other calls
3CLpro inhibitor = SARS-CoV 3CLpro protease inhibition; P0C6X7; inhibition, % at 6 µM; 290,000 compounds, 0.14% hits; recombinant SARS-CoV 3CLpro, quenched FRET peptide cleavage; in the data active means inhibition above about 12%
FadD28 FP inh = inhibitors of Mycobacterium tuberculosis FadD28 bisubstrate binding | FadD28 bisubstrate probe binding, fluorescence polarization | inhibition, % at 12.5 µM | 360,000 compounds, 0.22% hits | AID 588549; in the data active means inhibition above about 8.5%, passing the limit was not always enough; inconclusive means no clear call, values can overlap the other calls
Numbers without * were called inactive. Sampled rows, rich in hits. Any-hit rate of the full collection: about 0.7%.

Results for O=C1Nc2ccccc2/C1=N/N=C/c1ccc(-c2ccc([N+](=O)[O-])cc2)o1 ?
DUSP3 inh: 54*; 3CLpro inhibitor: 0; FadD28 FP inh: -1

What do the screens show for `O=c1[nH]c(CN2CCN(C/C=C/c3ccccc3)CC2)nc2cc(Cl)ccc12`?
Mtb hypoxia rep: 6; DUSP3 inh: 54*; BioA inh: 1; 3CLpro inhibitor: -7; FadD28 FP inh: -4

Results for CC(C)OCC1Cn2c(nc3c2c(=O)n(C)c(=O)n3C)O1 (centres undefined) ?
Mtb hypoxia rep: 9; DUSP3 inh: 12; 3CLpro inhibitor: 0; FadD28 FP inh: -1

How did CCn1cc(CNC(=O)c2ccc(C)s2)cn1 do in these assays?
Mtb hypoxia rep: 13; DUSP3 inh: 57*; 3CLpro inhibitor: 3; FadD28 FP inh: -2

Results for COc1ccc(-c2cc3cc(OC)c(OC)cc3cn2)cc1OC ?
Mtb hypoxia rep: 9; FadD28 FP inh: -3

Results for COc1ccc(-c2cc(C(=O)Nc3ccc(F)cc3F)no2)cc1 ?
Mtb hypoxia rep: 3; DUSP3 inh: 55*; BioA inh: -1; 3CLpro inhibitor: -5; FadD28 FP inh: -1

What do the screens show for `COc1ccc(CCN2CC(C(=O)N(C)Cc3ccccc3OC)CCC2=O)cc1` (centres undefined)?
Mtb hypoxia rep: -4; DUSP3 inh: 53*; BioA inh: 14; 3CLpro inhibitor: -6; FadD28 FP inh: -2

What do the screens show for `COc1ccc(C)cc1S(=O)(=O)N1CCN(C(=O)c2ncoc2-c2ccc(F)cc2)CC1`?
Mtb hypoxia rep: 5; DUSP3 inh: 53*; BioA inh: 4; 3CLpro inhibitor: -2; FadD28 FP inh: -3

Results for Nc1ccc(C(=O)Nc2ccc3c(O)cc(S(=O)(=O)O)cc3c2)cc1 ?
Mtb hypoxia rep: 5; BioA inh: 5; FadD28 FP inh: 15*

How did CCCC(C)=NNC(=O)c1ccccc1O do in these assays?
Mtb hypoxia rep: 7

Results for Cc1ccc(-c2c(C)sc3nc[nH]c(=O)c23)cc1C ?
Mtb hypoxia rep: 9; DUSP3 inh: 53*; BioA inh: 2; 3CLpro inhibitor: -8; FadD28 FP inh: -2

How did O=C(c1oc(=O)c2ccccc2c1-c1ccccc1)N1CCOCC1 do in these assays?
DUSP3 inh: 51*; BioA inh: 0; 3CLpro inhibitor: 3; FadD28 FP inh: 0

Results for CCCCCCCC/C=C\CCCCCCCC(=O)NCCO ?
BioA inh: 3; FadD28 FP inh: 15*

What do the screens show for `O=C(NN=Cc1cccnc1)c1cc(-c2ccc(Cl)s2)[nH]n1`?
Mtb hypoxia rep: 4

Results for O=C(N/N=C/C(Cl)=C\c1ccccc1)c1cnccn1 ?
DUSP3 inh: 8; BioA inh: 45*; 3CLpro inhibitor: 3; FadD28 FP inh: -1

What do the screens show for `O=C1C=C(c2ccc3cc[nH]c3c2)CC(c2ccc3c(c2)OCO3)C1` (centres undefined)?
Mtb hypoxia rep: -7

Results for COc1ccc(CN2CCC(=O)N(C(CO)CC(C)C)CC2)cc1OC (centres undefined) ?
Mtb hypoxia rep: 7

What do the screens show for `C#CCOCCOCCOCCNc1nc(N2CCN(C(=O)C(CCC(=O)O)n3cc(C(N)CC(C)C)nn3)CC2)nc(N2CCN(C(=O)C(Cc3ccc(O)cc3)n3cc(C(N)CC(C)C)nn3)CC2)n1` (centres undefined)?
Mtb hypoxia rep: 12

What do the screens show for `O=C(Cc1ccc(Cl)c(Cl)c1)N/N=C/c1cccnc1`?
DUSP3 inh: 57*; BioA inh: -1; 3CLpro inhibitor: -5; FadD28 FP inh: -2

What do the screens show for `O=C1c2ccccc2C(Nc2ccccc2)N1c1cccnc1` (centres undefined)?
Mtb hypoxia rep: 7; DUSP3 inh: 17; BioA inh: 2; 3CLpro inhibitor: -2; FadD28 FP inh: -4

Results for CN(C)C=Nc1nc(Sc2ccc(C(F)(F)F)cc2[N+](=O)[O-])n[nH]1 ?
Mtb hypoxia rep: -6

Results for O=C(c1cc2cc(Br)ccc2[nH]1)N1CCc2ccccc21 ?
Mtb hypoxia rep: 5; DUSP3 inh: 27; BioA inh: 0; 3CLpro inhibitor: -1; FadD28 FP inh: 0

How did Cc1cc2cc(CNC(=O)Nc3ccc(Cl)c(Cl)c3)ccc2n1C do in these assays?
Mtb hypoxia rep: 4; DUSP3 inh: 12; BioA inh: -2; 3CLpro inhibitor: -1; FadD28 FP inh: 13*

What do the screens show for `Cc1ccc(NC(=O)Nc2cccnc2)cc1Cl`?
Mtb hypoxia rep: 6; DUSP3 inh: 10; BioA inh: 5; 3CLpro inhibitor: 21*; FadD28 FP inh: -2

Results for CCOC(=O)c1c(-c2cccs2)csc1NC(C)=O ?
Mtb hypoxia rep: 15; DUSP3 inh: -9; 3CLpro inhibitor: 3; FadD28 FP inh: -1

Results for O=C(O)c1cc(-c2ccc(/C=N/Nc3ccc(Cl)cc3)o2)ccc1Cl ?
DUSP3 inh: 20; BioA inh: 27; 3CLpro inhibitor: 6; FadD28 FP inh: 15*

How did O=C(Cc1ccc(Cl)cc1)NCCCn1ccnc1 do in these assays?
Mtb hypoxia rep: 10; DUSP3 inh: -2; BioA inh: 0; 3CLpro inhibitor: 5; FadD28 FP inh: -3

What do the screens show for `CC(=O)Nc1cc(OC(C)=O)c2nonc2c1OC(C)=O`?
Mtb hypoxia rep: 20; DUSP3 inh: 8; BioA inh: -1; 3CLpro inhibitor: 37*; FadD28 FP inh: -1

How did Cc1cc(C(=O)Nc2ccc(F)cc2C)n(-c2ccccc2)n1 do in these assays?
Mtb hypoxia rep: 1; DUSP3 inh: 12; 3CLpro inhibitor: 0; FadD28 FP inh: -2

What do the screens show for `CC(C)N(CCNS(=O)(=O)c1ccc(Cl)cc1)C(C)C`?
Mtb hypoxia rep: -19; DUSP3 inh: 7; 3CLpro inhibitor: -3; FadD28 FP inh: 0

Results for CCOC1OC(C(N)=O)=CC(c2cn(C(C)=O)c3ccccc23)C1CCCO (centres undefined) ?
Mtb hypoxia rep: 16

How did COC(=O)C1=C(C)N(c2ccc(Cl)cc2)C(=Cc2cccs2)C1=O do in these assays?
Mtb hypoxia rep: 4

What do the screens show for `O=C(OCCCOC(=O)c1ccc([N+](=O)[O-])o1)c1ccc([N+](=O)[O-])o1`?
Mtb hypoxia rep: 71*; BioA inh: 0; FadD28 FP inh: -3

Results for O=C(NCCN1CCCCC1)Nc1ccc(Cl)cc1 ?
Mtb hypoxia rep: 14; DUSP3 inh: 57*; BioA inh: -1; 3CLpro inhibitor: -1; FadD28 FP inh: -3

What do the screens show for `COc1ccc2c(c1)C1C(CO2)C(c2ccccc2)[C@]2(C)C(=O)N(CC3CCCO3)CC(=O)N12` (some centres undefined)?
Mtb hypoxia rep: 17

What do the screens show for `COc1ccc(C2C(C(C)=O)=C(C)N=c3s/c(=C\c4cc(C)n(C)c4C)c(=O)n32)c(OC)c1` (centres undefined)?
DUSP3 inh: 14; BioA inh: -3; 3CLpro inhibitor: -6; FadD28 FP inh: 12*

What do the screens show for `O=[N+]([O-])c1ccccc1NN=Cc1ccccc1F`?
Mtb hypoxia rep: 11
